According to PubChem BioAssay AID1851 (National Center for Advancing Translational Sciences (NCATS), 2009):
Among all 16,000 compounds or so, about 2,600 (16%) were called active. Roughly 20% stayed inconclusive and do not appear here. Only a sample is shown. Values without a mark were called inactive. Calls follow the shape of the dose curve; as a rule, active = well fitted curve in the direction sought with a large enough effect; inconclusive = small, poorly fitted or top-dose-only effect, or effect the other way; inactive = no such curve, though single readings can be large or run the other way.

target: Cytochrome P450 2D6 (Homo sapiens) (UniProt P10635); test: Cytochrome panel assay with activity outcomes; settings: recombinant CYP, pro-luciferin dealkylation, luminescence, p450-cyp2d6; series mostly up to 57.1 µM; activity, negative = inhibition: at the top concentration
Sequence (P10635 whole entry, looked up): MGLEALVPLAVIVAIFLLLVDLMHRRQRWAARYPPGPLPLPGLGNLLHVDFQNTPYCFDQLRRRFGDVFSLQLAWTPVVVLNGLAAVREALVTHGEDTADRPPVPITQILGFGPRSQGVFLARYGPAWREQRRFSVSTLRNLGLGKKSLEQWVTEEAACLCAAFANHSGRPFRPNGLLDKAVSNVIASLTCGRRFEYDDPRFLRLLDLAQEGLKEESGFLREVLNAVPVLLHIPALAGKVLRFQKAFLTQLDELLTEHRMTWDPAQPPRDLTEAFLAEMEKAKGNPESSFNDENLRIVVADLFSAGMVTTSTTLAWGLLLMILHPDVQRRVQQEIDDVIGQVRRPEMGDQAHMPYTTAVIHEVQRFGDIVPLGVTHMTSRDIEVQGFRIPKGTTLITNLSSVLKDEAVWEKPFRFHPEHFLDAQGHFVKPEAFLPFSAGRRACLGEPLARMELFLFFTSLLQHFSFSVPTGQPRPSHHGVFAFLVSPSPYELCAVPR
% is scaled to controls: 0 for no effect and ±100 for the full control effect.

In order of falling “activity, negative = inhibition” value:
1. C[C@@H]1CCc2cc(F)cc3c(=O)c(C(=O)O)cn1c23  6.54% [at 25.6 µM]
2. C[C@@]12CCC(=O)C=C1CC[C@@H]1[C@@H]2[C@H](O)C[C@]2(C)[C@@H]1CC[C@]2(O)C(=O)CO  2.89% [at 25.6 µM]
3. CN[C@H]1[C@@H](O[C@@H]2[C@H](O[C@@H]3[C@@H](O)[C@@H](O)[C@@H](N=C(N)N)[C@@H](O)[C@@H]3N=C(N)N)O[C@H](C)[C@@]2(O)C=O)O[C@@H](CO)[C@@H](O)[C@H]1O  1.07% [at 25.6 µM]
4. C[C@@H]1Cc2ccccc2N1NC(=O)c1ccc(Cl)c(S(N)=O)c1 (stereo partly drawn)  -10.6% [at 25.6 µM]
5. CCOC(=O)C1=C(C)NC(C)=C(C(=O)OC)[C@@H]1c1cccc([N+](=O)[O-])c1  -12% [at 25.6 µM]
6. COc1cc2nc(N(C)CCCNC(=O)[C@@H]3CCCO3)nc(N)c2cc1OC  -16% [at 25.6 µM]

In order of rising “activity, negative = inhibition” value:
1. CCCn1nc2cc(C(=O)NCc3ccc4c(c3)OCO4)ccc2c1OCC  -40.6%
2. Cc1ccc(NC(=O)c2nnn(-c3cc(C)cc(C)c3)c2N)cc1  -35.7%
3. O=C(NC1CCCCC1)C1CC=CCC1C(=O)OCC(Cl)=C(Cl)Cl (stereo not drawn)  -29.9%
4. FC(F)(F)c1nnc(-c2ccccc2)nc1Sc1ccccc1  -29.5%
5. COc1ccc(C(=O)NC(CO)c2nnc(SCc3ccc(Cl)c(Cl)c3)n2C)cc1 (stereo not drawn)  -29.4%
6. O=[N+]([O-])c1ccccc1/C=N/n1c(COc2ccccc2)n[nH]c1=S  -29.2%
7. CC1(C)CC2(CC(c3cccs3)c3cc(Cl)c(O)cc3O2)NC(=S)N1 (stereo not drawn)  -28.9%
8. Clc1ccc2c(c1)C1=C(C(c3ccncc3)O2)C(c2ccc(Br)cc2)n2ncnc2N1 (stereo not drawn)  -28.8%
9. CCn1nnnc1SCC(=O)c1ccc2c(c1)OCCO2  -25.7%
10. CCc1ccccc1NC(=O)c1ccc(-n2c(C)ccc2C)cc1  -24.8%
11. CCNc1nc(NCC)nc(N(C)N)n1  -24.1%
12. CCN(CC)c1cc(C)c2cc(NC(=O)CNC(C)=O)ccc2n1  -22.7%
13. Cc1ccccc1-c1cc(NCc2cccnc2)ncn1  -18.7%
14. Cc1ccccc1C(C(=O)NCc1ccccc1)N(Cc1ccco1)C(=O)c1ccccn1 (stereo not drawn)  -16.9%
15. O=C(Nc1ncc(Cc2cccc(Cl)c2)s1)C1=NCCN1  -16.7%
16. CC(C)CC(=O)Nc1ccc2c(c1)oc1ccccc12  -15.8%
17. O=C(Cc1ccc2c(c1)CCCC2)Nc1ccccc1Br  -15.8%
18. O=C1C2Sc3[nH]c(=O)sc3C(c3ccccc3)C2C(=O)N1c1ccccc1 (stereo not drawn)  -14.8%
19. CCOC(=O)c1cc2sc(C)cc2n1CC(=O)N1CCN(C(=O)c2ccco2)CC1  -14.6%
20. Cn1c(=O)c2cc(S(=O)(=O)NCCC(=O)Nc3ccc(Cl)cc3)ccc2n(C)c1=O  -13.9%
21. COc1cccc(N2CCN(C(=O)Nc3ccc4c(c3)NC(=O)CO4)CC2)c1  -13.3%
22. O=C(NCC1CCC(C(=O)O)CC1)OCc1ccccc1 (stereo not drawn)  -12.9%
23. Cc1ccc(/C=N/n2cnnc2)s1  -11.6%
24. Cc1ccc(CNC(=O)CCNS(=O)(=O)c2ccc3c(c2)c(=O)n(C)c(=O)n3C)cc1  -11.3%
25. CC(=O)Nc1cccc(NC(=O)C2CCCN2C(=O)Nc2ccccc2C)c1 (stereo not drawn)  -10.4%
26. CCCn1nnc(NC(=O)Cc2ccccc2)n1  -9.5%
27. O=C(Nc1cnn(Cc2ccc(Cl)cc2Cl)c1)c1cc(-c2cccs2)on1  -9.02%
28. COc1cc(OC)cc(C(=O)NCC(=O)OC2CCOC2=O)c1 (stereo not drawn)  -8.8%
29. Cc1ccc(CNC(=O)C2CCCN2C(=O)NCc2ccccc2)cc1 (stereo not drawn)  -6.14%
30. Cc1cccc(CNc2ccnc(-c3ccc(C(=O)N(C)C)cc3)n2)c1  -6.1%
31. CCN(CC)S(=O)(=O)c1cc(C(=O)OC)ccc1Cl  -5.66%
32. CC1CCCC(C)N1C(=O)C1CC(c2ccc(F)cc2)=NO1 (stereo not drawn)  -5.48%
33. Cc1nc2cnc(N(C)C)nc2n(C2CC2)c1=O  -4.46%
34. O=C1C(C2=NC(C(=O)O)C3C(=O)N(c4ccc(Cl)cc4)C(=O)C23)=C(O)c2ccccc21 (stereo not drawn)  -3.63%
35. CC(=O)Nc1ccnc(-c2cccnc2)n1  -2.93%
36. C=CCN1C(=NC(=O)CC)SC2CS(=O)(=O)CC21 (stereo not drawn)  -2.84%
37. C=CCNC(=S)NNc1ncnc2sc3c(c12)CC(C)(C)OC3  -2.64%
38. CSc1nc(C)c(CCOC(=O)c2cccc(C)c2)c(=O)[nH]1  -2.28%
39. CC(C)CN1CCCC2(CCN(S(=O)(=O)c3ccccc3)CC2)C1  -2.15%
40. Cc1nn(C)cc1C(=O)NNC(=S)Nc1ccccc1  -1.67%
41. Nc1nc2c(nc(Br)n2[C@@H]2O[C@H]3COP(=O)(O)O[C@@H]3[C@H]2O)c(=O)[nH]1  -1.47%
42. CCOC(=O)c1c(C)nc2sc3c(=O)n(-c4ccc(OC)cc4)nnc3c2c1-c1ccc(OC)cc1  -1.38%
43. COCCNC(=O)CCCCCn1c(=S)[nH]c2ccccc2c1=O  -1.04%
44. CCN(CC)S(=O)(=O)c1cc(C(=O)Nc2ccccc2C(=O)O)ccc1OC  0.338%
45. COC(=O)[C@@]1(Cc2ccc(OC)cc2)[C@H]2c3cc(C(=O)N4CCCC4)n(CCc4c[nH]c5cc(F)ccc45)c3C[C@H]2CN1C(=O)c1ccccc1  0.678%
46. O=C(O)Cc1c[nH]c2ccc(O)cc12  3.43%
47. CCC/C=C(\CCC)C(NC(=O)c1cccs1)c1ccc(C(F)(F)F)cc1 (stereo not drawn)  4.02%
48. COC(=O)c1cc(OC)c(OC)cc1NC(=O)CSc1ccccc1  4.67%
49. COc1ccc2cc(CCNC(=O)C3CC3)c(=O)[nH]c2c1  5.67%
50. CCOc1ccc(-c2nn(-c3ccccc3)cc2/C=C(\C#N)S(=O)(=O)c2ccccc2)cc1C  6.66%
51. CCCCC(=O)Nc1nnc(SCC(=O)NC2CCCC2)s1  8.09%
52. COc1ccc(N=Cc2ccc(CNS(=O)(=O)c3ccc(Cl)cc3)o2)cc1  15.2%
53. CC(C)(C)C(=O)Nc1ccnc(-c2cccnc2)n1  15.9%
54. CC(=O)Nc1ccc([N+](=O)[O-])cn1  21.1%

In the case of `O[C@H](C[C@@H]1CCCCN1)c1ccc2c(c1)oc1ccccc12`, the AC50 is reported as 0.1 µM (active).
With `Cc1ccccc1-c1nccc(NCc2cccnc2)n1` the AC50 was 20 µM (active).
For `c1ccc(CNc2ccnc(-c3cccnc3)n2)cc1`, the AC50 was 1.26 µM (active).
In the case of `Cc1cccc(CNc2ccnc(-c3cccnc3)n2)c1`, the AC50 is reported as 0.631 µM (active).
With `O=C(Nc1ccnc(-c2cccnc2)n1)c1cccc(Cl)c1Cl` the AC50 was 2.24 µM (active).
`Cn1c(=O)c2cc(S(=O)(=O)NCCC(=O)NCCc3ccc(Cl)cc3)ccc2n(C)c1=O` was tested, and the AC50 was 15.8 µM (active).
In the case of `c1ccc(CSCCc2ccncc2)cc1`, the AC50 is reported as 1.26 µM (active).
With `c1ccc2c(CSCCc3ccncc3)cccc2c1` the AC50 was 0.398 µM (active).
With `Clc1ccc(CSCCc2ccncc2)cc1Cl` the AC50 was 0.316 µM (active).
In the case of `COc1cccc(-c2cncnc2NCCc2c[nH]c3ccc(OC)cc23)c1`, the AC50 is reported as 2.51 µM (active).
With `COc1ccc2[nH]cc(CCNc3ncncc3-c3cccc(NS(C)(=O)=O)c3)c2c1` the AC50 was 3.16 µM (active).
In the case of `COc1ccc2[nH]cc(CCNc3ncncc3-c3cccnc3)c2c1`, the AC50 is reported as 12.6 µM (active).
`COc1ccc2c(CC(=O)NCC3CCC(C(=O)O)CC3)cc(=O)oc2c1` (stereo not drawn) was tested, and the AC50 was 6.31 µM (active).
`CCN(CC)S(=O)(=O)c1cc(C(=O)Nc2ccncc2)ccc1Cl` was tested, and the AC50 was 2.24 µM (active).
`Oc1c(CN2CCCCC2)cc(Br)c2cccnc12` was tested, and the AC50 was 7.94 µM (active).
In the case of `CC(C)N=c1cc2n(-c3ccc(Cl)cc3)c3ccccc3nc-2cc1Nc1ccc(Cl)cc1`, the AC50 is reported as 2.51 µM (active).
With `COc1ccccc1NC(=O)N1CCCC1C(=O)NCc1ccc2c(c1)OCO2` (stereo not drawn) the AC50 was 14.1 µM (active).
With `CCc1ccccc1NC(=S)NCc1ccc2c(c1)OCO2` the AC50 was 1.26 µM (active).
With `COC(=O)C1=C(C)NC(C)=C(C(=O)OCCSc2ccccc2)[C@@H]1C` the AC50 was 25.1 µM (active).
In the case of `CC[C@H](C(=O)c1cccs1)C(O)(C(F)(F)F)C(F)(F)F`, the AC50 is reported as 3.16 µM (active).
In the case of `CC(C)CN1CC[C@@]2(CCCN(S(=O)(=O)c3ccccc3)C2)C1`, the AC50 is reported as 0.501 µM (active).
In the case of `CC(C)CN1CCC2(CC1)CCN(S(=O)(=O)c1ccccc1)CC2`, the AC50 is reported as 1 µM (active).
`O=C1CC(c2cccs2)c2cc3c(cc2N1)OCO3` (stereo not drawn) was tested, and the AC50 was 8.91 µM (active).

In order of falling activity, negative = inhibition:
1. O=C(O)C(Cc1cccs1)C(=O)O  21.5% [at 11.4 µM]
2. CO[C@@H]1/C=C\CC(=O)N[C@@H](C)C(=O)OC[C@@H](OC)[C@H](C)CCCC(=O)OC[C@H]1C  17% [at 11.4 µM]
3. Nc1ncnc2c1ncn2[C@H]1O[C@@H](C(=O)OCCO)[C@@H](O)[C@H]1O  17% [at 11.4 µM]
4. c1ccc2c(CSCc3cccc4ccccc34)cccc2c1  9.11% [at 11.4 µM]
5. O=C(O)CNc1ccc(C(=O)O)cc1  8.05% [at 11.4 µM]
6. O=C(O)c1cc(N=Cc2ccccc2O)cc(C(=O)O)c1  7.13% [at 11.4 µM]
7. Cc1cc(C2(c3cc(C)c(O)c(C(=O)O)c3)OS(=O)(=O)c3ccccc32)cc(C(=O)O)c1O  5.11% [at 11.4 µM]
8. Cn1c(=S)c2[nH]c(SCCN3C(=O)c4ccccc4C3=O)nc2n(C)c1=O  2.46% [at 11.4 µM]
9. S=c1nc[nH]c2c1ncn2Cc1ccco1  1.42% [at 11.4 µM]
10. CC(C)=C[C@H]1[C@@H](COC(=O)c2ccccc2Cl)C1(C)C  -3.97% [at 11.4 µM]
11. NS(=O)(=O)c1cc(Br)c(N=Nc2ccc(O)c3ncccc23)c(Br)c1  -4.11% [at 11.4 µM]
12. N[C@@H](CSCc1ccccc1)C(=O)O  -7.04% [at 11.4 µM]
13. N=C(N)SCCc1ccncc1  -9.64% [at 11.4 µM]
14. C#CCCCO/N=C1/C[C@@H](O)[C@@H](O)[C@@H]2[C@@H]3C(=O)N([C@@H](C)c4ccccc4)C(=O)[C@H]3CC[C@@H]12  -9.9% [at 11.4 µM]
15. CC(C)(C)CC(C)(C)c1cc(O)c(O)c(CN2CCCCC2)c1  -16.1% [at 11.4 µM]
